According to the OligoGym collection:

What follows are sequences tested against ICAM4 (assay: pooled miR-30 sensor sort-seq; sequence = guide strand). Settings: shRNA.
Note: reference of the scale not given here.

Sequence | sensor-assay potency score (higher = more potent)
TTTGTAGGCGGTGATCCTGGAG | -0.0996
TGCACAGCCACGAACTCCGGGC | -1.29
TAGCTAGGCACTTGCATAGGTA | -0.927
TTTTCCTGCGCAGGTCACGAGG | -1.77
TTGTAGGCGGTGATCCTGGAGG | -1.08

Each sequence was assayed against ICOS in the same assay as above. Settings: shRNA.

Sequence | sensor-assay potency score (higher = more potent)
TTTTGTCTTAGTGAGATCGCAG | -0.217
TTTGTCTTAGTGAGATCGCAGA | -0.78
TAAACTACAACATAATCCCAGT | -0.438
TAAAATTTGTACACCTCCGTTG | -0.108
TTGACTGATACAGTCATTCTTC | 0.168
TAGTATGATAGTGAAATGCGGA | -0.711
TTTAAGAATCTTTCTAGCCAAA | -1.13
TACTGTACTGTACACATCCAGC | -0.859
TTGTGAATTATTATTCATCTTG | -0.481
TTGTGATTCATAAATATGCAAA | -1.24
TTGTGAAATATAAACATCTCAT | -0.925
TAAACATCTCATAATTGGCAGA | -0.689

What follows are sequences tested against IDI2 in the same assay as above. Settings: shRNA.

Sequence | sensor-assay potency score (higher = more potent)
TAAACGTCGAGTCACTTGGCTG | -1.26
TTATTTGTAAGCATATTACTGA | 0.0641
TTGTCATGAACACAATGTCCTC | -1.35
TTTCGTTTCACTGGGATCCGGG | -0.0224
TTTTCTTCCAGTTCTGCTGGGT | 0.298
ATTCTCATCCACAACAATCAGC | -0.745
TAGGATGCAAGATTGAATGTGT | 0.9
TAGTGATTTATACATGATGGGC | -1.3
TTTCTCAATGTTTTCGTTCAGA | -0.492
TTTCGTGTCCGACCTCTGCTGT | -0.749
TTGTGAAGCTCCACAAACGGGG | -0.921
TAACCTTATCATTCTCATCCAC | -0.207

Each sequence was assayed against IER5 in the same assay as above. Settings: shRNA.

Sequence | sensor-assay potency score (higher = more potent)
TAAAAATATATCTTTTCTCTAT | -0.862
TTCTTATGCAGCTTGATGCCGC | -0.805
TTATGCAGCTTGATGCCGCCGC | -0.467
ATAAGGTCTTTCCACTTCGGGC | -1.59
TTGTAGATCTTGCCCAGAGAGA | -1.34
TTCCAAGCTTGAACTCTTCTGT | 0.444
TTATCGCAGCAGATCTGCCCGG | -0.618
TATCGCAGCAGATCTGCCCGGG | -0.199
TACAAAAATCAATACAACGAAG | -1.23
TTCATGTCTCTCAGCACCGGCT | -0.831
TTTCCTAGAGTAATCACAGGAT | 0.282
